Screening results: PubChem BioAssay, National Center for Advancing Translational Sciences (NCATS)
Sm TGR block: qHTS Assay for the Inhibitors of Schistosoma Mansoni Peroxiredoxins | Schistosoma mansoni thioredoxin glutathione reductase (TGR), Q962Y6 | purified TGR, DTNB reduction, TNB absorbance 405 nm | Potency, µM (top dose mostly 114 µM), for the others: top-dose activity change, negative = inhibition, actives largely listed as inhibitors | 3% of 360,000 active | AID 485364, 2010; note: potency is the fitted concentration of half-maximal effect; nearly all actives have a fitted effect of over 60% in size
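Kinetic colorimetric format: TGR-catalysed, NADPH-driven DTNB reduction monitored via TNB absorbance. Enzyme dispensed at 20 nM; compound exposure 15 min at room temperature before reaction start.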
HCMV inh: qHTS Assay for inhibitors of the human cytomegalovirus (HCMV); activity change, negative = inhibition, % at 57.5 µM; AID 1259415, 2018; 4.5% of 410,000 active; HFF cells, HCMV-luciferase reporter, 72 h; hits give low values; in the data active = activity change below about -60%; inconclusive = no clear call, values can overlap the other calls; inactive = above about -39%
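Two-dose cell screen: HFF monolayers treated with compounds and infected with luciferase-expressing HCMV at 1 PFU/cell, 72 h at 37C, then lysed for luciferase measurement.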
Giardia FBPA inh: qHTS Assay for Inhibitors of Fructose-1,6-bisphosphate Aldolase from Giardia Lamblia; AID 2451, 2010; Potency, µM (highest dose often 59.6 µM), inactives show at the highest dose activity, negative = inhibition, most hits filed as inhibitors; 0.71% of 290,000 active; A8B2U2; purified Giardia FBPA; note: potency is the fitted concentration of half-maximal effect; nearly all actives have a fitted effect of over 55% in size
Target sequence (A8B2U2 whole entry, looked up): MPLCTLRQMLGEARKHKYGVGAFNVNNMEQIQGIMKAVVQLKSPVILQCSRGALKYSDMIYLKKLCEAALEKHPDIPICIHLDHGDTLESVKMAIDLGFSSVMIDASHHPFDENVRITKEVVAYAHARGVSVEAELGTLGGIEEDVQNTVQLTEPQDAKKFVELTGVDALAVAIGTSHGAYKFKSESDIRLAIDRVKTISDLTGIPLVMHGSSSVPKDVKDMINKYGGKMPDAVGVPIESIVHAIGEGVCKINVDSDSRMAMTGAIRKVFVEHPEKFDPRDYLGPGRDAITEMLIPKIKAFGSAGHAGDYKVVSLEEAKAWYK
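Giardia FBPA (40 nM reagent) was preincubated 10 min at RT with compound (up to 57.5 uM final), then substrate plus GAPDH/TPI/NAD/arsenate coupling system with diaphorase/resazurin was added; resorufin fluorescence (525/598 nm) was read after 20 min.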
Pf growth 48h: Primary qHTS for delayed death inhibitors of the malarial parasite plastid, 48 hour incubation. P. falciparum luciferase growth in erythrocytes, 48 h. Potency, µM (doses to about 28.7 µM), without a hit: at the top dose activity change, negative = inhibition, hits mostly inhibitors. 5.9% of 310,000 active. AID 504832, 2011; note: potency is the fitted concentration of half-maximal effect
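Erythrocytes infected with P. falciparum carrying an integrated firefly luciferase reporter (2% hematocrit, 0.1% parasitemia final) were exposed to compounds in RPMI 1640 with 0.5% Albumax at 37 C, 5% CO2. Growth inhibition was scored as reduced luminescence.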
Pf growth 96h: Primary qHTS for delayed death inhibitors of the malarial parasite plastid, 96 hour incubation; P. falciparum luciferase reporter growth, 96 h; AID 504834, 2011; Potency, µM (titrated, usually from 28.7 µM), for the others: at the highest dose activity change, negative = inhibition, actives largely listed as inhibitors; 6.9% of 320,000 active; note: potency is the fitted concentration of half-maximal effect
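Erythrocytes infected with luciferase-expressing P. falciparum were dispensed at 2% hematocrit and 0.05% parasitemia (final), then incubated with compounds 96 hours at 37 C in 5% CO2. Luminescence after detection reagent addition reported growth.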
The depositor's hits bear a star; ? = inconclusive; · = not tested or not shown; + = active, no number; [ ] = remark or other dose. The list is not random: actives were taken first. Their share in the collection is about 14%. Unless noted, calls come from the whole dose curve; as a rule, active = well fitted curve in the direction sought with a large enough effect; inconclusive = small, poorly fitted or top-dose-only effect, or another doubt; inactive = no such curve, though single readings can be large; an effect the other way counts as inactive or inconclusive. % is set by controls: 0 for no effect and ±100 for the full control effect.

SMILES	Sm TGR block	HCMV inh	Giardia FBPA inh	Pf growth 48h	Pf growth 96h
CCOc1ccc(NS(=O)(=O)c2ccc3[nH]cc(C(=O)NCCOC)c(=O)c3c2)cc1	7.7%	88.0	2.7%	248.6%	?
O=C(CN(c1cccc(C(F)(F)F)c1)S(=O)(=O)c1ccc(Cl)c([N+](=O)[O-])c1)NCc1ccc(F)cc1	?	59.9	-3.9%	?	14.7µM*
CCOC(=O)NN1C(=O)c2ccccc2NC1c1ccccn1 (stereo not given)	-2.6%	41.5	0.3%	8.1%	10.4µM*
O=S(=O)(c1ccccc1)N1N=C(c2ccc(Br)cc2)CC1c1ccco1 (stereo not given)	56.2µM*	-60.3*	13.9%	?	?
COc1ccc(CCCc2nnc(SCC(=O)Nc3nc(C)cs3)n2C)cc1	6.7%	2.7	4.4%	10.4µM*	·
O=C([C@@H]1[C@@H](CO)[C@@H]2Cn3c(cccc3=O)[C@H]1N2Cc1cccc(Cl)c1)N1CCOCC1	·	-7.4	·	·	·
CC1(C(=O)NS(=O)(=O)C2CC2)CCCN(C(=O)c2ccc3ccccc3c2)C1 (stereo not given)	·	-1.8	·	·	·
CCOC(=O)c1oc2ccccc2c1CN1CCCCC1	3.6%	-23.6	0.1%	23.0%	?
COc1ccc(C(=O)NCC(=O)OCC(=O)c2ccc3c(c2)NC(=O)CO3)cc1	0.8%	-14.1	1.1%	10.5%	11.6%
CC(=O)c1ccc(OCc2cc(C(=O)N3CCCCCCC3)no2)cc1	-7.8%	20.6	·	-9.9%	13.1µM*
Cc1ccc(NC(=O)CCS(=O)(=O)c2cccc3nsnc23)c(C)c1	-2.5%	2.4	·	·	·
CC(=O)C1=NN(c2ccc(Cl)cc2)C(c2ccc3c(c2)OCO3)N(C(C)=O)N1C (stereo not given)	-12.7%	?	-0.2%	11.7µM*	11.7µM*
O=C(NC1CCCC1)C(c1cccs1)N(Cc1ccco1)C(=O)c1csnn1 (stereo not given)	35.5µM*	0.5	0.2%	-5.7%	90.9%
CC(=O)Oc1ccc(C(=O)Nc2cc(NC(=O)c3ccc(OC(C)=O)cc3)cc(C(=O)NC(C)(C)C)c2)cc1	-0.1%	57.5	-4.6%	?	2.62µM*
CC1(C(=O)NCc2ccco2)Cc2c(-c3cccc(C(F)(F)F)c3)ccnc2O1 (stereo not given)	·	-37.9	·	·	·
COc1cc(SC)ccc1C(=O)Nc1ccc(Br)cn1	2.4%	-83.2*	-12.0%	-44.9%	289.9%
Cc1nnc(N/N=C/c2cc([N+](=O)[O-])c(N3CCC(C)CC3)cc2N2CCC(C)CC2)n1N	?	?	9.98µM*	5.86µM*	·
Oc1ccc2ccccc2c1CN1CCCCC1	·	-18.2	·	·	·
COc1ccc(NC(=O)N/C=C/c2ccco2)cc1	14.1µM*	-7.4	-24.4%	35.6%	1.4%
NS(=O)(=O)c1ccc(CCNC(=S)Nc2ccc(F)cc2)cc1	·	-60.6*	0.6%	-2.7%	-12.2%
O=c1oc2c(CN3CCOCC3)c(O)c(Cl)cc2c2c1CCCC2	44.7µM*	-24.8	?	-10.9%	12.8%
O=C(O)/C=C/C(=O)NNC(=O)c1ccccc1Br	3.55µM*	-2.5	-3.0%	49.4%	51.9%
COc1cc(OC)nc(Nc2nc(C(N)Cc3ccc(Cl)cc3)cs2)n1 (stereo not given)	·	-29.6	·	·	·
CC(C)(C)OC(=O)N1CSC[C@H]1C(=O)NC[C@H](CC(=O)O)c1ccc(Cl)cc1	2.5%	89.1	9.1%	1.3%	17.9%
COc1ccc(C(=O)Nc2cccc(OC(=O)c3ccc(C)c(C)c3)c2)cc1	7.0%	58.4	1.5%	3.5%	246.2%
SMILES	Sm TGR block	HCMV inh	Giardia FBPA inh	Pf growth 48h	Pf growth 96h
O=C(CN(c1ccc(F)cc1)S(=O)(=O)c1ccc2c(c1)OCCO2)Nc1ccccc1	1.2%	?	1.7%	·	?
CCN(CC)C(=O)Cn1nnc(-c2ccc(C)o2)n1	25.1µM*	-10.0	-5.0%	5.5%	-14.5%
COCCn1ccc2c(OCC(=O)Nc3ccccc3F)cccc2c1=O	-4.8%	48.2	·	·	·
CCCOCCOC(=O)c1[nH]c2c(c1C)C(=O)CC(c1cc(OC)ccc1OC)C2 (stereo not given)	0.8%	-80.4*	3.8%	?	6.4%
COc1ccc(-c2coc3cc(OC(C)=O)cc(OC(C)=O)c3c2=O)cc1	·	·	0.5%	·	·
Cc1ccc(C(=O)Nc2ccc3nc(SCC(=O)N4CCCc5ccccc54)sc3c2)cc1	4.5%	78.4	·	·	·
Cc1cccc2sc(N(CCN3CCOCC3)C(=O)CCS(=O)(=O)c3ccccc3)nc12	44.7µM*	4.4	·	6.2%	2.7%
O=C(NC1CCCCC1)C(c1ccccc1)N(Cc1ccco1)C(=O)c1csnn1 (stereo not given)	-35.9%	28.1	-3.6%	-18.7%	5.4%
COc1ccc(CCNC(=O)Nc2nnc([C@@H]3C[C@H](O)[C@@H](CO)O3)s2)cc1OC	·	-23.6	·	·	·
COc1cc(C2CC(=O)Oc3cc(C)c(Br)c(C)c32)cc(OC)c1OC (stereo not given)	·	-10.9	-27.6%	·	·
O=c1oc2c(CN3CCOCC3)c(O)ccc2c2c1CCCC2	79.4µM*	-27.4	-3.0%	?	-0.8%[5.75 µM]
CCOP(=O)(OCC)c1nc(Cc2ccccc2)oc1NCc1ccccc1	-35.6%	2.2	-0.1%	9.28µM*	10.4µM*
CCOC(=O)c1oc2ccccc2c1CN1CCN(C)CC1	-0.6%	-14.6	-29.9%	16.1%	13.1µM*
CCCCN(C(=O)CCCc1nc2ccccc2s1)c1c(N)n(CC(C)C)c(=O)[nH]c1=O	-15.3%	?	·	?	?
Cc1cc2cc(CN(Cc3nnnn3C3CCCCC3)CC3CCCO3)c(=O)[nH]c2cc1C (stereo not given)	-29.1%	?	-20.4%	8.28µM*	-10.6%
O=C1c2cccc(OCC(=O)N3N=C(c4cccs4)CC3c3ccc(F)cc3)c2CCN1Cc1cccnc1 (stereo not given)	-13.6%	?	8.9%	1.47µM*	?
O=C(N/C=C/c1ccco1)Nc1cccc(Cl)c1	44.7µM*	24.6	-6.9%	48.0%	0.0%
CCOc1ccc(CN2CCC(C(=O)Nc3cccc(-c4ccn[nH]4)c3)CC2)cc1Cl	-0.4%	-28.6	·	?	?
